# According to PubChem BioAssay (NCI):
# Compounds without any hit were thinned out: in the full panel of roughly 83,000, 20% have a hit.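 Method: cells in 96-well plates; compound added at one concentration; 48 h incubation; percent growth measured; values under 10 scored active.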 Unmarked numbers belong to inactive results. Activity calls are given as the source filed them.
# Experiments:
# Test in all cases: NCI-60 one-dose screen, 48 h (100 = growth as untreated, 0 = no growth, -100 = all killed)
# NCI-H322M lung = conditions: 10 µM
# HOP-62 NSCLC = conditions: 10 µM
# NCI-H460 lung = conditions: 10 µM
# NCI-H522 lung = conditions: 10 µM
# A549/ATCC NSCLC = conditions: 10 µM
# DU-145 prostate = conditions: 10 µM
# SF-268 CNS = conditions: 10 µM
# SF-295 CNS = conditions: 10 µM
# SF-539 CNS = conditions: 10 µM
# M14 melanoma = conditions: 10 µM
# HCT-15 colon = conditions: 10 µM
# HT29 colon = conditions: 10 µM
# SNB-75 CNS = conditions: 10 µM
# SNB-19 CNS = conditions: 10 µM
# U251 CNS = conditions: 10 µM
# PC-3 prostate = conditions: 10 µM
# UACC-62 melanoma = conditions: 10 µM
# SK-MEL-28 melanoma = conditions: 10 µM
# SK-MEL-2 melanoma = conditions: 10 µM
# HL-60(TB) leukemia = conditions: 10 µM unless noted
Compound,growth (NCI-H322M lung),growth (HOP-62 NSCLC),growth (NCI-H460 lung),growth (NCI-H522 lung),growth (A549/ATCC NSCLC),growth (DU-145 prostate),growth (SF-268 CNS),growth (SF-295 CNS),growth (SF-539 CNS),growth (M14 melanoma),growth (HCT-15 colon),growth (HT29 colon),growth (SNB-75 CNS),growth (SNB-19 CNS),growth (U251 CNS),growth (PC-3 prostate),growth (UACC-62 melanoma),growth (SK-MEL-28 melanoma),growth (SK-MEL-2 melanoma),growth (HL-60(TB) leukemia)
O=C(/C=C/c1ccc(Cl)cc1)c1nc2ccccc2n1Cc1ccc(Br)cc1,78.8%,65.5%,58.1%,76%,73.4%,66.1%,75.3%,73.3%,43.8%,65.4%,21.4%,38.1%,79.2%,65.9%,34.4%,36.6%,48.6%,80.1%,83.3%,35.8%
CCOC(=O)C1=C(Nc2ccccc2)C(=O)OC12C(=O)Nc1ccccc12 (stereo not given),103%,97.6%,108%,96.5%,112%,114%,95.7%,107%,97.6%,105%,105%,111%,80.6%,96.4%,109%,91.3%,93.5%,107%,99.9%,102%
O=C(/C=C/c1ccccc1Cl)c1nc2ccccc2n1Cc1ccc(F)cc1,-42.1% (active),-77.5% (active),-54.6% (active),-81.2% (active),-44.3% (active),-34.8% (active),-2.61% (active),-86.8% (active),-94.4% (active),-79.4% (active),-83.1% (active),-85.6% (active),6.88% (active),-79.2% (active),-87.5% (active),-57.3% (active),-93.2% (active),-86.2% (active),-68.5% (active),-38.4% (active)
C=CCN=C([Se])NC(=O)c1ccc2c(c1)OCO2,14.8%,26.9%,18.3%,105%,40.4%,101%,110%,13.7%,67.3%,86.8%,97.1%,96%,26%,39.2%,36.2%,40.1%,97.9%,111%,143%,106%
O=C(/C=C/c1ccc(Cl)cc1Cl)c1nc2ccccc2n1Cc1ccc(F)cc1,69.7%,58.2%,43.8%,76.2%,66.5%,55.4%,49.9%,60.6%,17.9%,59.8%,11.8%,7.3% (active),38.6%,57.7%,13.4%,29.4%,40.1%,74%,94.7%,28%
COP(=O)(CC(F)(F)C(F)(F)F)OC,109%,99.7%,95.9%,-71.5% (active),87.4%,9.69% (active),88.4%,100%,4.99% (active),-65.3% (active),-15.2% (active),-35.5% (active),87.5%,101%,81.7%,69.5%,65.3%,-58.1% (active),25.2%,8.78% (active)
O=C(NC([Se])=NC1CCCCC1)c1ccc2c(c1)OCO2,11.9%,23.3%,10.6%,42.1%,26.8%,49%,122%,6.53% (active),56.9%,60.2%,47.3%,55.6%,10.6%,33.3%,27.6%,36.4%,76.3%,51.6%,99.6%,65.7%
COc1cc(OC)c(S(=O)(=O)N(CCCl)CCCl)cc1C(=O)/C=C/c1cc(OC)c(OC)c(OC)c1,12.9%,-5.79% (active),1.08% (active),-69.1% (active),3.9% (active),-30.3% (active),2.74% (active),0.899% (active),-74.1% (active),-59.4% (active),-25.1% (active),-58.7% (active),-78.2% (active),-38.6% (active),-79.6% (active),10.3%,-33.9% (active),-68.5% (active),-94.5% (active),-25.8% (active)
